# Target: Follistatin-related protein 3 (Homo sapiens) (UniProt O95633)
# Assay: FSTL3 binders on small-molecule microarrays, primary screen, biochemical, small-molecule microarray, 635 nm fluorescence (AID 1105);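 also: score merges emission near 667 nm and signal to noise per printed spot across three slides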
# Settings: FSTL3 binding, higher = more signal
# Chain of Follistatin-related protein 3 (Homo sapiens) (O95633 whole entry, looked up): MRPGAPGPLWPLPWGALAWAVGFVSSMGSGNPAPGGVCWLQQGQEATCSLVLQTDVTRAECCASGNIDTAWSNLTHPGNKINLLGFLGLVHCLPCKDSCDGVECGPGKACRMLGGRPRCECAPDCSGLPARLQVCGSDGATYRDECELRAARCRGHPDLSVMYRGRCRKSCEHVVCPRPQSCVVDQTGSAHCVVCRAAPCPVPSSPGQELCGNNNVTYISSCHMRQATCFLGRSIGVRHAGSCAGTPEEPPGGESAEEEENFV
row,SMILES,composite z-score
1,COCCOC(=O)N1C(=O)[C@@]2(c3cc(C#CC4=CCCCC4)ccc31)[C@H](c1ccccc1OCCO)N1[C@H](c3ccccc3)[C@H](c3ccccc3)OC(=O)[C@H]1[C@@H]2C(=O)Nc1nc2ccccc2s1,0.981
2,CCCNC(=O)[C@@H]1c2ccccc2C(=O)N(C(C)C)[C@H]1c1ccc(CO)cc1,-0.961
3,CCCCO[C@H]1C[C@H]2C(I)=C[C@@H]1C(=O)[C@]21CO1,0.127
4,CC(C)(C)OC(=O)CC[C@]1(C(=O)NCC(O)CO)N=C(c2ccc(OCCCO)cc2)O[C@H]1c1ccccc1 (stereo partly specified),-0.715
5,C=CC[C@]1(C(=O)O)COC(c2ccc(OCCCO)cc2)=N1,0.406
6,CN1C(=O)C2C=CC(C(O)c3ccccn3)N(N(c3ccccc3)c3ccccc3)C2C1=O (stereo unspecified),0.273
7,[N-]=[N+]=NCc1ccccc1C[C@@]1(C(=O)N2CCOCC2)N=C(c2ccc(OCCCO)cc2)O[C@@H]1c1ccccc1,-0.14
8,CC(=O)NCCCC[C@@H]1NC(=O)[C@@H]2C[C@H](C(=O)NCCCC[N+](C)(C)C)[C@H](c3ccc(O)cc3)N2C1=O,1.47
9,C[C@H]1NC(=O)[C@@]23C(=O)N[C@@H](Cc4ccccc4)C2[C@H](C)[C@@]2(C)O[C@H]2C3/C=C/C/C=C\CNC(=O)[C@H](Cc2ccccc2)NC1=O (stereo partly specified),1.01
10,[N-]=[N+]=Nc1ccccc1C[C@]1(C(N)=O)N=C(c2ccc(OCCCO)cc2)O[C@H]1c1ccccc1N=[N+]=[N-],-0.0523
11,O=C1O[C@@H](c2ccccc2)[C@@H](c2ccccc2)N2[C@@H](c3ccc(O)cc3)[C@]3(C(=O)Nc4ccc(C#CC5=CCCCC5)cc43)[C@@H](C(=O)NC[C@H](O)c3ccccc3)[C@H]12,1.42
12,CCOC(=O)C1=CC[C@@H](c2ccccc2C(F)(F)F)N(S(=O)(=O)c2ccc(C)cc2)[C@H]1c1ccc(C#N)cc1,0.772
13,O[C@@H](Cc1ccccc1)[C@@H](/C=C/C1CC1)N(CC#Cc1ccccc1)Cc1cccc(Cl)c1,-1.54
14,CN(C)CCCCNC(=O)[C@@H]1C[C@@H]2C(=O)N[C@@H](Cc3ccccc3)C(=O)N2[C@@H]1c1cccc(OCCO)c1,1.26
15,COc1ccc([Si](C)(C)[C@@H]2[C@@H](CC(=O)N(CCO)Cc3ccccc3)O[C@]3(C(=O)N(c4ccccc4)c4ccccc43)[C@H]2C)cc1,1.21
16,CC=CC(O)C1C=CC2C(=O)N(c3ccccc3)C(=O)C2N1Nc1ccccc1F (stereo unspecified),-0.0808
17,C=CC1c2cc(O)c(OC)cc2CCN1Cc1cc2c(cc1Br)OCO2 (stereo unspecified),0.327
18,CC(C)C(CO)N1C(=O)[C@@H]2C3C(=O)OCCC/C=C\[C@H]3OC23C=CCN(C(C)(C)C)C(=O)[C@@H]13 (stereo partly specified),-0.504

row,SMILES,composite z-score
1,[N-]=[N+]=NCc1ccccc1C[C@@]1(C(=O)N2CCCCC2)N=C(c2ccc(OCCCO)cc2)O[C@@H]1c1ccccc1,-0.281
2,O=C1C[C@@](C(=O)NCCN2CCOCC2)(c2ccc([N+](=O)[O-])cc2)[C@@H](c2ccc(CO)cc2I)N1C1CCCCC1,0.926
3,COC(=O)c1c(CC[C@@H](CO)NC(=O)N2CCC[C@H]2Cn2cc(Cc3ccccc3)nn2)oc(C(C)=O)c1C(=O)OC,0.92
4,O=C1NC(=O)C2C1C=CC(C(O)c1cccc3ccccc13)N2Nc1ccc(Cl)cc1Cl (stereo unspecified),0.0589
5,N#Cc1ccc(C(O)C2C=CC3C(=O)N(c4ccccc4)C(=O)C3N2Nc2ccccc2)cc1 (stereo unspecified),0.391
6,COC(=O)[C@@]1(Cc2ccc(OC)cc2)[C@H]2c3cc(C(=O)N(C)C)n(C[C@H](O)CO)c3C[C@H]2CN1C(=O)c1ccccc1,0.472
7,COc1cc(OC)c(C(O)C2C=CC3C(=O)N(c4ccccc4)C(=O)C3N2Nc2ccccc2)cc1Br (stereo unspecified),0.39
8,COCCCNC(=O)[C@@]1(Cc2ccccc2N=[N+]=[N-])N=C(c2ccc(OCCCO)cc2)O[C@H]1c1ccccc1,0.402
9,C=C(C)C1CCC(C(O)C2C=CC3C(=O)N(C)C(=O)C3N2N2CCCCC2)CC1 (stereo unspecified),1.35
10,Cc1ccc(S[C@]2(C(=O)O)CC(=O)N(C3Cc4ccccc4C3)[C@@H]2c2ccc(CO)cc2)cc1,-0.946
11,O=C1C2C=CC(C(O)c3ccc(Br)cc3)N(Nc3ccccc3F)C2C(=O)N1c1ccccc1 (stereo unspecified),0.0807
12,CC(C)(C)N1CC=CC23O[C@@H]4C=CCCOC(=O)C4[C@H]2C(=O)N(CCO)[C@@H]3C1=O (stereo partly specified),-0.959
13,C=CCNC(=O)[C@H]1[C@@H]2C(=O)O[C@@H](c3ccccc3)[C@@H](c3ccccc3)N2[C@@H](c2ccc(O)cc2)[C@]12C(=O)N(C(=O)OCCOC)c1ccccc12,0.552
14,C[C@@H]1NC(=O)[C@@]23C(=O)N[C@@H](Cc4ccccc4)C2[C@H](C)[C@@]2(C)O[C@H]2C3/C=C/C/C=C\CNC(=O)[C@@H]2CCCN2C1=O (stereo partly specified),-0.165
15,COCCOC(=O)N1C(=O)[C@@]2(c3cc(C#Cc4ccc(OC)cc4)ccc31)[C@H](C(=O)Nc1nc3ccccc3s1)[C@H]1C(=O)O[C@H](c3ccccc3)[C@H](c3ccccc3)N1[C@@H]2c1ccc(O)cc1,1.24
16,CN(C)C(=O)C1N=C(c2ccc(OCCCO)cc2)N(c2ccccc2)O1 (stereo unspecified),0.739
17,O=C(NCC(F)(F)F)[C@@H]1c2ccccc2C(=O)N(Cc2ccc(OC(F)(F)F)cc2)[C@H]1c1ccc(CO)cc1,0.284
18,[N-]=[N+]=Nc1ccccc1[C@H]1OC(c2ccc(OCCCO)cc2)=N[C@@]1(Cc1ccccc1)C(=O)N1CCCCC1,1.11
